This note sets out measurements from PubChem BioAssay (NCATS).

In experiment [1] the target is DNA dC->dU-editing enzyme APOBEC-3G (Homo sapiens) (UniProt Q9HC16). In words: qHTS for inhibitors of Vif-A3G interactions: Validation (AID 588379). Note: 0% is about no effect. The method in brief: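 HeLa cells stably expressing Vif and A3G-eYFP, 700 cells/well, incubated overnight at 37 deg C, then exposed to compound overnight at 37 deg C. Inhibition of Vif-mediated degradation read as increased yellow fluorescence (Ex 488/Em 500-530) by laser-scanning cytometry.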

Experiment [2] in a line: Cell Viability qHTS for small molecule stabilizers of the endoplasmic reticulum resident proteome (AID 1508629).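 Note: human SH-SY5Y neuroblastoma cells carrying the GLuc-SERCaMP reporter; compound exposure about 46 h in total before the viability read; % is set by controls: 0 for no effect and ±100 for the full control effect.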 Particulars: cell viability counter-screen, 100 nM thapsigargin for final 4 h.
Experiment [3] can be described thus: qHTS for differential inhibitors of proliferation of Plasmodium falciparum line 7G8 (AID 1815).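 Note: potency is the fitted concentration of half-maximal effect; parasite growth measured after three days of incubation.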
The nature of experiment [4]: qHTS for differential inhibitors of proliferation of Plasmodium falciparum line GB4 (AID 1816).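 Note: potency is the fitted concentration of half-maximal effect; parasite growth measured after 72 h incubation.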 Particulars: Potency: Plasmodium falciparum GB4 proliferation inhibition.
Experiment [5] in a line: qHTS for differential inhibitors of proliferation of Plasmodium falciparum line 3D7 (AID 1876). Note: potency is the fitted concentration of half-maximal effect.
Experiment [6] can be described thus: qHTS for differential inhibitors of proliferation of Plasmodium falciparum line D10 (AID 1877).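 Note: potency is the fitted concentration of half-maximal effect; parasites grown with compound for 72 h before DNA staining.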
Experiment [7] is described as follows: qHTS for differential inhibitors of proliferation of Plasmodium falciparum line Dd2 (AID 1882). Note: nearly all actives have a fitted effect of over 65% in size. Note: potency is the fitted concentration of half-maximal effect. Particulars: Potency: Plasmodium falciparum Dd2 proliferation inhibition. In short, it runs like this: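 Dd2-infected erythrocytes (0.3% parasitemia, 2.5% hematocrit final) incubated with compound 72 h at 37 C, 5% CO2; lysed with saponin/Triton buffer containing SYBR Green I, incubated overnight in the dark, then read by fluorescence (485/535 nm). Normalized to 0.29 uM artemisinin and DMSO.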

Experiment [8] in a line: qHTS for differential inhibitors of proliferation of Plasmodium falciparum line W2 (AID 1883).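 Note: potency is the fitted concentration of half-maximal effect; parasites grown with compound for 72 h before lysis and staining.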 The following applies: Potency: Plasmodium falciparum W2 proliferation inhibition.
A short description of experiment [9]: qHTS for differential inhibitors of proliferation of Plasmodium falciparum line HB3 (AID 1886).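 Note: potency is the fitted concentration of half-maximal effect; parasites grown with compound for 72 h before SYBR Green readout.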 The following applies: Potency: Plasmodium falciparum HB3 proliferation inhibition.
In experiment [10] the target is Ferritin light chain (Equus caballus) (UniProt P02791). In words: qHTS Validation Assay for Identification of Novel General Anesthetics (AID 2323). Note: series mostly up to about 77 µM; % is set by controls: 0 for no effect and ±100 for the full control effect. The method in brief:
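Competitive displacement of profluorescent 1-aminoanthracene (1-AMA, 50% saturated solution in PBS) from 10 uM horse-spleen apoferritin. Compounds incubated 10 min at room temperature; fluorescence read at 380 nm excitation/535 nm emission, normalized to free 1-AMA and complex, fitted with four-parameter Hill equation.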

The target of experiment [11] is ATP-dependent DNA helicase Q1 (Homo sapiens) (UniProt P46063). As to the kind of experiment: qHTS Validation Assay for Inhibitors of RecQ-Like Dna Helicase 1 (RECQ1) (AID 2353).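 Note: plate controls were DMSO vehicle for no effect and enzyme-free control for full effect.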 In short, it runs like this: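 50 nM RECQ1T1 preincubated 15 min with compound in Tris pH 8.0 buffer with MgCl2, DTT, Tween-20 and 2.5 ug/ml poly(dI-dC); started with 200 nM TAMRA/BHQ-2 forked duplex and 2 mM ATP. Unwinding read as fluorescence (525/598 nm), two reads 2 h apart.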

A short description of experiment [12]: Quantitative high throughput screen for delayed death inhibitors of the malarial parasite plastid, 96 hour incubation (AID 488745). Note: nearly all actives have a fitted effect of over 70% in size. Note: potency is the fitted concentration of half-maximal effect. The method in brief:
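Infected erythrocytes were added to compound in Albumax-supplemented RPMI 1640 at 0.1% parasitemia and 2% hematocrit (final), incubated 96 h at 37 C under 5% CO2, then luciferase reagent was added and luminescence measured.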

The nature of experiment [13]: Quantitative high throughput screen for delayed death inhibitors of the malarial parasite plastid, 48 hour incubation (AID 488752). Note: nearly all actives have a fitted effect of over 65% in size. Note: potency is the fitted concentration of half-maximal effect. In short, it runs like this: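 Readout is firefly luciferase luminescence from a reporter integrated into the parasite genome, with lower signal taken as inhibited growth. Infected red cells (0.1% parasitemia, 2% hematocrit final) are cultured with compound for one 48 h cycle at 37 C.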

In experiment [14] the target is M-phase phosphoprotein 8 (Homo sapiens) (UniProt Q99549). In words: qHTS Validation Assay for Inhibitors for MPP8 Chromodomain Interactions with Methylated Histone Tails (AID 488949). Note: nearly all actives have a fitted effect of over 55% in size. Note: potency is the fitted concentration of half-maximal effect. The method in brief: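 MPP8 (50 nM) was preincubated with biotinylated H3(1-18)K9me3 peptide (50 nM) in PBS pH 7.4, 0.01% Tween-20 for 30 min at room temperature, then with compounds for 30 min; binding was detected by AlphaScreen.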

Experiment [15] addresses Transient receptor potential cation channel subfamily V member 1 (Homo sapiens) (UniProt Q8NER1). In words: HTS Assay for Compounds that Act as Enhancers of the Vanilloid Receptor 1 (AID 488979). Note: 0% is about no effect. In short, it runs like this: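 TRPV1 cells loaded with Fluo-8 calcium dye; compound added and Ca2+ signal (ex 480/em 520 nm) followed 3 min, then capsaicin at EC20 added and read 2 more min to detect enhancement.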

Experiment [16] has as its target Thyrotropin receptor (Homo sapiens) (UniProt P16473). As to the kind of experiment: qHTS Assay for Antagonists of the Thyroid Stimulating Hormone Receptor (AID 488980). Note: series mostly up to about 58 µM; 0% is about no effect. The method in brief:
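HEK293 cells transfected with human TSHR, suspended in HEPES-buffered HBSS with 70 uM RO 20-1724, were treated with compounds plus TSH at EC80 (4 nM final). cAMP was measured by competitive HTRF (cryptate anti-cAMP antibody, cAMP-d2 acceptor).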

The target of experiment [17] is Galactokinase (Homo sapiens) (UniProt P51570). As to the kind of experiment: qHTS Validation Assay for Inhibitors of Human Galactokinase (GALK) (AID 493189). Note: 0% is about no effect. The method in brief: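 GALK (5 nM) with 35 uM ATP and 100 uM galactose in HEPES pH8.0, MgCl2, NaCl, DTT, BSA; 1 h at room temperature. Residual ATP read by Kinase-Glo Plus luminescence after 10 min.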
In experiment [18] the test system is HIV-1 nucleocapsid protein NCp7 (binding to TG oligonucleotide). In words: HIV Nucleocapsid (AID 346; call rule not given here;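 note: potency is the fitted concentration of half-maximal effect; potency is for inhibitors that block NC binding and lower polarization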). Particulars: HIV-1 NC / fluorescein-TGTGTGTG probe, fluorescence polarization. The method in brief:
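HIV-1 NC (100 nM) binding to fluorescein-labelled ssDNA TG4xF (10 nM) in Hepes pH 7.5, 250mM NaCl, 1uM ZnCl2, TCEP and 2-mercaptoethanol; compounds pin-transferred, 1 hr room temperature, fluorescence polarization read on CCD imager.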

The target of experiment [19] is Cytochrome P450 3A4 (Homo sapiens) (UniProt P08684). As to the kind of experiment: qHTS Assay for Inhibitors and Substrates of Cytochrome P450 3A4 (AID 884). Note: series mostly up to about 57 µM; % is set by controls: 0 for no effect and ±100 for the full control effect; nearly all actives have a fitted effect of over 50% in size. The method in brief:
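20 nM human CYP3A4 with 25 uM Luciferin-PPXE (at KM) in 200 mM KPO4, preincubated 10 min with compound; NADPH regeneration started a 60 min RT reaction. Luciferin detected by luminescence, normalized to 57 uM ketoconazole as full inhibition.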

In experiment [20] the target is Cytochrome P450 2C9 (Homo sapiens) (UniProt P11712). As to the kind of experiment: qHTS Assay for Inhibitors and Substrates of Cytochrome P450 2C9 (AID 883). Note: nearly all actives have a fitted effect of over 60% in size. Note: potency is the fitted concentration of half-maximal effect. In short, it runs like this:
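Signal: luciferase luminescence reporting luciferin produced by CYP2C9. Conditions: 10nM enzyme, Luciferin-H 100uM at KM, 25mM KPO4, 37C, 60 min NADPH-driven reaction. Reference: 57uM sulphaphenazole as 100% inhibition.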

Unmarked numbers belong to inactive results. Inconclusive results are not listed. Active and inactive are the calls of the source. Unless noted, calls come from the whole dose curve; as a rule, active = well fitted curve in the direction sought with a large enough effect; inconclusive = small, poorly fitted or top-dose-only effect, or another doubt; inactive = no such curve, though single readings can be large; an effect the other way counts as inactive or inconclusive.

Sequence of DNA dC->dU-editing enzyme APOBEC-3G (Homo sapiens) (Q9HC16 whole entry, looked up): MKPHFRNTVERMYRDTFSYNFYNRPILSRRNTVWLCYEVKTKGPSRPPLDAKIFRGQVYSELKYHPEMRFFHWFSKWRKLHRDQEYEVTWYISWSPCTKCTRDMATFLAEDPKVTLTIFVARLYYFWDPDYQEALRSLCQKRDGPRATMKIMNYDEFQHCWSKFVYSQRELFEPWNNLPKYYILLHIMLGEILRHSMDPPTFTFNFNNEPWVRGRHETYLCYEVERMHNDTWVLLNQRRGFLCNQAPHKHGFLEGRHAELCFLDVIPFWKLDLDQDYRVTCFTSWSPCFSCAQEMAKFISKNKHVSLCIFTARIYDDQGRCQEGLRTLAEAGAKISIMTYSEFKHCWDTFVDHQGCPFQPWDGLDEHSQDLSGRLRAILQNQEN
Sequence of ATP-dependent DNA helicase Q1 (Homo sapiens) (P46063 whole entry, looked up): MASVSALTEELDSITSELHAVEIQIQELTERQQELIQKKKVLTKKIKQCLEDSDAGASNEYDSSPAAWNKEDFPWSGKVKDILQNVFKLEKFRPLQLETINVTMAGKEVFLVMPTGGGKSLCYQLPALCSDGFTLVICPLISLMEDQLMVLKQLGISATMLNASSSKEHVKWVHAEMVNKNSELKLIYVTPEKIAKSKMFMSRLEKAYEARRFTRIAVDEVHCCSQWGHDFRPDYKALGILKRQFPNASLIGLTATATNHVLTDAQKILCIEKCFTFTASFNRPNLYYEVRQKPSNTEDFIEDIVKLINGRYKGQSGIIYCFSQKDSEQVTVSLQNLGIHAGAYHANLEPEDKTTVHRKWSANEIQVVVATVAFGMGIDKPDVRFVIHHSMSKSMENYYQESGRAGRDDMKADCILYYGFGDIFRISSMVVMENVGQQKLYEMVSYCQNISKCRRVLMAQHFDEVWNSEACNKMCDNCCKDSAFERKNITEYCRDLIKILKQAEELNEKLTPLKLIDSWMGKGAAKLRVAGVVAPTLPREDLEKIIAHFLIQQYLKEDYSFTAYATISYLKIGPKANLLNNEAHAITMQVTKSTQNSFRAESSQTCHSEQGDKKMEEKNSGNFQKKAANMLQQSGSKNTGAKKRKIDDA
Sequence of Thyrotropin receptor (Homo sapiens) (P16473 whole entry, looked up): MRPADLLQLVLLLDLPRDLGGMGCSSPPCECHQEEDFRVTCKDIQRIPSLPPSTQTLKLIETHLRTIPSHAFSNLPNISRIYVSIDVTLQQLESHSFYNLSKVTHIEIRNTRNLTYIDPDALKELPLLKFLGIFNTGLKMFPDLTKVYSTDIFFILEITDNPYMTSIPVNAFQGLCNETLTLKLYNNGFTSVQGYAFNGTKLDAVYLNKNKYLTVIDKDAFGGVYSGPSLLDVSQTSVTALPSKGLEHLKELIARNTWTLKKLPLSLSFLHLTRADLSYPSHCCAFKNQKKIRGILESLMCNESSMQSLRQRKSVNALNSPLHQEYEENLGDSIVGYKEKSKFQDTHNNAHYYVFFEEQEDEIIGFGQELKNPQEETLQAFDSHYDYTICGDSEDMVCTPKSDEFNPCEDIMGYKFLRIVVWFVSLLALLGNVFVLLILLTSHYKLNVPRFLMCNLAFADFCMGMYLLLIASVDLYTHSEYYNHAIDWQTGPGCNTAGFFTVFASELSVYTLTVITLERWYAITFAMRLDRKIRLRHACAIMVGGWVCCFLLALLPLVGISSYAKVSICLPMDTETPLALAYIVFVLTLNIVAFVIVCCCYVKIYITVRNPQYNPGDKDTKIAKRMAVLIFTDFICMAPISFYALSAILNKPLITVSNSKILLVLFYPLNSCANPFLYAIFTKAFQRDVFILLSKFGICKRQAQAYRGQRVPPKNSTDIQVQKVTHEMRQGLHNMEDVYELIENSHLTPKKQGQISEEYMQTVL
Sequence of Galactokinase (Homo sapiens) (P51570 whole entry, looked up): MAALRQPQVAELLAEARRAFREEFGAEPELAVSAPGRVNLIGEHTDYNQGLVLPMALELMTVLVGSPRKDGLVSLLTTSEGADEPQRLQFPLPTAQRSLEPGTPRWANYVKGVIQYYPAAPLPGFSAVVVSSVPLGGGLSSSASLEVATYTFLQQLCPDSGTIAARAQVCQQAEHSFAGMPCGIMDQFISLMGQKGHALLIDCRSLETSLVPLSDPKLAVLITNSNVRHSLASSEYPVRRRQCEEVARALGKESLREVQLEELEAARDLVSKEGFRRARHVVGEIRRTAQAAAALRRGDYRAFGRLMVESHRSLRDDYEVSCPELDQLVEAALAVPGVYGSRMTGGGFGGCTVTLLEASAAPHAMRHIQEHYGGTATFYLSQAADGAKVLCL
Sequence of Cytochrome P450 2C9 (Homo sapiens) (P11712 whole entry, looked up): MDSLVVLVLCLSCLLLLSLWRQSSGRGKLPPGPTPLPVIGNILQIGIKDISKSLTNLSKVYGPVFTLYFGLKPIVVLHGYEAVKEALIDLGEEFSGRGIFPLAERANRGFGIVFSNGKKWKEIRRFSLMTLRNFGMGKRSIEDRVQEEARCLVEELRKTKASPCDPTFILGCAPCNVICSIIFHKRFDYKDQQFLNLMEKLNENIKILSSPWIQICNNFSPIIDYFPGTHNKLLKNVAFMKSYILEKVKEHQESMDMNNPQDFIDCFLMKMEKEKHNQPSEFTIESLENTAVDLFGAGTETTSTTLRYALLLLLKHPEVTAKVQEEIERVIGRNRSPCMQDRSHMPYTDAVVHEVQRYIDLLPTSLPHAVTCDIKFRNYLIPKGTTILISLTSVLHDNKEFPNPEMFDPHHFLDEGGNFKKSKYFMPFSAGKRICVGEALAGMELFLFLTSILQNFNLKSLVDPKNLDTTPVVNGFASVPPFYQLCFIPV
Sequence of Ferritin light chain (Equus caballus) (P02791 2-175 limits assumed): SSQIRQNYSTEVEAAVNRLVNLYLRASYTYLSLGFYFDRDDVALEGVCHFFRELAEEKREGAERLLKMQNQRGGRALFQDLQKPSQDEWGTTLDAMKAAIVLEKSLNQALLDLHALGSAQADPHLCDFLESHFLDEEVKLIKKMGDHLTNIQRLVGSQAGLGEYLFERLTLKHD
Sequence of Transient receptor potential cation channel subfamily V member 1 (Homo sapiens) (Q8NER1 whole entry, looked up): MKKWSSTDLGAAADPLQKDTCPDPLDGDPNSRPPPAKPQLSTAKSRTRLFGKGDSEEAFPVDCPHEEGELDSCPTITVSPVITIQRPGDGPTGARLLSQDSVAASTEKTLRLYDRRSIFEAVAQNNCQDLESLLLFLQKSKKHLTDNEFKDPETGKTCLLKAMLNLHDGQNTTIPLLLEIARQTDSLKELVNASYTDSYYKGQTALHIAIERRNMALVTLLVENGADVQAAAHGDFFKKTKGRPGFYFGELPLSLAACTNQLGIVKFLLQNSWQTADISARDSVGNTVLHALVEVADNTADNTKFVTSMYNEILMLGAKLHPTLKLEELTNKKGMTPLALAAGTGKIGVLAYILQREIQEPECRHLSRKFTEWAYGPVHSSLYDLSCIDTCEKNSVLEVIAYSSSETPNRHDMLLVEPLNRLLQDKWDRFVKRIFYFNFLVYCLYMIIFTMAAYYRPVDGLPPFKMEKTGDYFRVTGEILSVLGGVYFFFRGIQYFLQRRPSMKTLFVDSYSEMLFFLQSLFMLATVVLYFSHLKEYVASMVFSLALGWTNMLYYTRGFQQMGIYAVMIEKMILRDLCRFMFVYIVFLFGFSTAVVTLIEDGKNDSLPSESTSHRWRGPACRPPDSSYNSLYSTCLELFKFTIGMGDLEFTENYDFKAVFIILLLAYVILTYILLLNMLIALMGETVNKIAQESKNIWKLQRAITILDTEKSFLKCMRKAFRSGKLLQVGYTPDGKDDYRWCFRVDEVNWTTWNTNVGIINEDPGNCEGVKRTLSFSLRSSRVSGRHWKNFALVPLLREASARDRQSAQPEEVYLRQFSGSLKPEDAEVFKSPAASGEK
Sequence of M-phase phosphoprotein 8 (Homo sapiens) (Q99549 whole entry, looked up): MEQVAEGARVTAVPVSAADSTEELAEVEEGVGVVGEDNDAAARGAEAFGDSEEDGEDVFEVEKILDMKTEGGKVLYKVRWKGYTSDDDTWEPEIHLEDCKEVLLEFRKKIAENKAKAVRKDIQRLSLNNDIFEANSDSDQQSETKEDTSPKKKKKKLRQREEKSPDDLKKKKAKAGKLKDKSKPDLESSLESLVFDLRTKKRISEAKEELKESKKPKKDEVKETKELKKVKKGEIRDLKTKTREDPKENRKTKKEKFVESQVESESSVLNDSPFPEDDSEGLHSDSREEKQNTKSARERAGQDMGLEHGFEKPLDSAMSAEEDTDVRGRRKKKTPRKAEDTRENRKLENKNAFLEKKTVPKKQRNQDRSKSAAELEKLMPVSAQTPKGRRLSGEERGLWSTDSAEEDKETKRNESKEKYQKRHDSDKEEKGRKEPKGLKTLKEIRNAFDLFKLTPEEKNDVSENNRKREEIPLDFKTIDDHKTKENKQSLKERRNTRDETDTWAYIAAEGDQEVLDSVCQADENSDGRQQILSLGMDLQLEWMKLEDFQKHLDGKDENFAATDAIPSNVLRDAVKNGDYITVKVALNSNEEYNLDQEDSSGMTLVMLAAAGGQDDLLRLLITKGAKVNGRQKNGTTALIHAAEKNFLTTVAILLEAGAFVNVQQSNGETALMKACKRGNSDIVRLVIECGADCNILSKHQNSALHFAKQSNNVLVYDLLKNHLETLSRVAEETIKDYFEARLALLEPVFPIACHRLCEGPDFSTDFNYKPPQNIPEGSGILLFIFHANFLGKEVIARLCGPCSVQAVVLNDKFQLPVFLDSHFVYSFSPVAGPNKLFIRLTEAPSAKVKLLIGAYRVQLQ

Turning to `N#C/C(=C\c1ccc(O)c(O)c1)C(N)=S`, in experiment [1], the compound was classed as inactive.

For the compound `c1ccc(N2CC[C@@]3(CCCNC3)C2)cc1`, the max response in [2] is 3.77%.

As for `C=CCN1CCc2cccc3c2C1Cc1ccc(O)c(O)c1-3` (stereo unspecified), the Potency in [3] was 2.82 µM (active); in experiment [4] it was 2 µM (active); in experiment [5], 2.82 µM (active); in experiment [6], 2 µM (active); in experiment [7], 2.82 µM (active); in [8], 2.51 µM (active). For the same compound, the Potency is 2 µM (active) in experiment [9], 10.4 µM (active) in [13] and 6.31 µM (active) in experiment [14]. Also, the Potency entry in experiment [10] and in [12] was “inactive” in each case. The call in [11], in experiment [15], in experiment [16] and in [17] was inactive.

`c1ccc(N2CCCC3(CCNCC3)C2)cc1`: the Potency in experiment [18] is above 20 µM. Moreover, the max response in experiment [2] was -4.75%.

For `O=C(O)[C@@H]1CSC(c2cccnc2)N1` (stereo partly specified), the max response in [2] is 25.6%.

As to `CN1CC[C@@]2(CCCN(C(=O)c3csnn3)C2)C1`, the Potency in experiment [18] is above 20 µM.

`c1ccc(N2CCC3(CCNCC3)CC2)nc1`: the Potency in [18] is above 20 µM.

Regarding `COc1ccc(NC(=O)N2CCCC3(CCN(C(=O)Oc4ccccc4)CC3)C2)cc1`, the Potency in experiment [18] was above 20 µM.

For the compound `O=C(Oc1ccccc1)N1CCC2(CC1)CN(C(c1ccccc1)c1ccccc1)C2`, the Potency in experiment [18] is above 20 µM.

For the compound `c1ccc(N2CCCC3(CCNCC3)C2)nc1`, the max response in experiment [2] was -3.57%.

With `CC(=O)C1=C(O)C2C3c4c[nH]c5cccc(c45)CC3C(C)(C)N2C1=O` (stereo unspecified), the Potency entry in experiment [19] is “inactive”. In addition, the max response in experiment [2] was -5.15%.

For `c1cc(CN2CCCC3(CCNCC3)C2)ccn1`, the max response in experiment [2] was 27.2%.

Consider `c1cnc(N2CCC3(CCNCC3)CC2)nc1`, for which the max response in [2] was 1.49%.

Turning to `CCc1c(C(=O)OC)ncc2[nH]c3cc(OC)c(OC)cc3c12`, the Potency in [3] is 7.94 µM (active); in [4] it was 12.6 µM (active); in experiment [5], 12.6 µM (active); in experiment [8], 7.94 µM (active); in experiment [9], 10 µM (active). For the same compound, the Potency result in experiment [7], in [10], in experiment [12], in [13] and in [14] was “inactive” in each case. In addition, the outcome in experiment [11], in experiment [15], in [16] and in experiment [17] was inactive.

`CCCN1CCc2cc(O)cc3c2C1Cc1ccc(O)c(O)c1-3` (stereo unspecified): the Potency in experiment [3] was 5.01 µM (active); in experiment [4], 3.16 µM (active); in experiment [5] it was 2.51 µM (active); in experiment [6] it was 3.98 µM (active); in experiment [7] it was 8.91 µM (active); in experiment [8], 3.55 µM (active). In addition, the Potency was 3.55 µM (active) in [9], 3.29 µM (active) in [12], 8.28 µM (active) in experiment [13] and 31.6 µM (active) in [14]. Also, the Potency entry in [10] was “inactive”. Further, the result in [11], in [15], in experiment [16] and in experiment [17] was inactive.

Consider `O=C(O)C1=CCCN(CCOC(c2ccc(C(F)(F)F)cc2)c2ccc(C(F)(F)F)cc2)C1`, for which, in experiment [1], the call was inactive.

Consider `COCC(=O)N1CCC2(CCCN(Cc3ccncc3)C2)CC1`, for which the Potency in [20] was 5.01 µM (active).

For the compound `COc1ccc2c(c1O)-c1c(OC)c(OC)cc3c1[C@H](C2)N(C)CC3`, in experiment [20], the Potency entry is “inactive”. Moreover, the compound was called inactive in experiment [1].

On to `CC(C)[C@@]1(NC(=O)[C@@H]2C[C@@H]3c4cccc5[nH]cc(c45)C[C@H]3N(C)C2)O[C@@]2(O)C3CCCN3C(=O)[C@H](Cc3ccccc3)N2C1=O` (stereo partly specified), for which the Potency was 0.316 µM (active) in experiment [3]; 1.12 µM (active) in experiment [4]; 1 µM (active) in experiment [5]; 2.24 µM (active) in experiment [6]; 1.41 µM (active) in [7]; 0.891 µM (active) in [8]. The Potency in experiment [9] is 0.891 µM (active); in experiment [12] it was 1.47 µM (active); in [13], 1.65 µM (active). For the same compound, the Potency entry in experiment [10] is “inactive”. Moreover, the call in experiment [11], in [15], in experiment [16] and in experiment [17] was inactive.
